The values below come from PubChem BioAssay (Tox21).

Test [1] in a line: qHTS assay to identify small molecule agonists of the NFkB signaling pathway (AID 1159509; active = well fitted curve in the direction sought with a large enough effect in the signal ratio in the repeat runs, not every such curve was filed as active; the % refers to the signal ratio; also: series mostly up to about 61 µM). In short, it runs like this: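 NFkB-bla ME-180 cells carry a beta-lactamase reporter under an NF-kB response element. They were plated overnight, then exposed to compounds for 5 h at 37 C. Read-out is LiveBLAzer FRET after 1.5 hr at room temperature (405 nm excitation; 460/530 nm emission).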
(In qHTS, concentration-response curves come from the screen itself.)

The nature of test [2]: qHTS assay to identify small molecule agonists of the NFkB signaling pathway - cell viability counter screen (AID 1159515; calls by dose curve; also: series mostly up to about 61 µM; nearly all actives have a fitted effect of over 55% in size). Summed up: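 Multiplexed viability readout: after the 5 hr compound exposure and 1.5 hr FRET substrate step, CellTiter-Glo reagent went into the same NFkB-bla ME-180 wells; ATP luminescence was measured after 30 min at room temperature.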
Test [3] can be described thus: qHTS assay to identify small molecule agonists of the endoplasmic reticulum stress response signaling pathway (AID 1159516; active = well fitted activation curve with a large enough effect in the signal ratio in the repeat runs, not every such curve was filed as active; the % refers to the signal ratio). In short, it runs like this: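 Tox21 10K library screened in quantitative HTS format on ESRE-bla HeLa cells, a beta-lactamase reporter under ER stress response element control; 5 hr treatment, FRET read.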
Test [4] can be described thus: qHTS assay to identify small molecule agonists of the endoplasmic reticulum stress response signaling pathway - cell viability counter screen (AID 1159517; calls by dose curve; also: series mostly up to about 61 µM; nearly all actives have a fitted effect of over 50% in size). Summed up:
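HeLa cells carrying an ESRE-driven beta-lactamase reporter receive compound for 5 hr at 37 C. Cell viability is then gauged with CellTiter-Glo by luminescence, 30 min at room temperature.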

Test [5] is described as follows: qHTS assay to identify small molecule antagonists of the retinoid-related orphan receptor gamma (ROR-gamma) signaling pathway - cell viability counter screen (AID 1159520). Also: nearly all actives have a fitted effect of over 50% in size. In short, it runs like this:
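Cytotoxicity was read from cellular ATP (CellTiter-Glo luminescence) after 16 hr at 37 C with 1 uM doxycycline induction. The inducer was added 2 hr after compound transfer to Tet-on ROR gamma CHO cells.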

A short description of test [6]: qHTS assay to identify small molecule agonists of the AP-1 signaling pathway - cell viability counter screen (AID 1159525; calls by dose curve; also: nearly all actives have a fitted effect of over 55% in size). In short, it runs like this:
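Luminescent ATP readout (Cell Titer Glo, 30 min RT), normalised to DMSO and tetra n-octyl ammonium bromide controls. Cells were ME-180 AP-1-bla in 0.5% dialyzed FBS Opti-MEM, with a 5 h, 37 °C compound exposure.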

Test [7] is described as follows: qHTS assay to identify small molecule agonists of the AP-1 signaling pathway (AID 1159526; calls by dose curve).
A short description of test [8]: qHTS assay to identify small molecule agonists of the RXR signaling pathway - cell viability counter screen (AID 1159529). Also: nearly all actives have a fitted effect of over 50% in size. Also: potency is read from the fitted curve at half-maximal effect. Summed up:
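In this parallel viability measure, GeneBLAzer RXR-alpha HEK 293T cells (2% charcoal-stripped FBS) were given a 5 hr preincubation, treated with compounds 16 hr at 37 C, and read by CellTiter-Glo luminescence.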

Test [9] is described as follows: qHTS assay to identify small molecule antagonists of the retinoid acid receptor (RAR) signaling pathway - cell viability counter screen (AID 1159551). Also: nearly all actives have a fitted effect of over 35% in size. Summed up: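 Cytotoxicity counter screen in C3RL4 cells: 6 h compound exposure with 1 uM retinol (final), viability from cellular ATP by luminescence.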
Test [10] can be described thus: qHTS assay to identify small molecule antagonists of the retinoic acid receptor (RAR) signaling pathway (AID 1159552; also: nearly all actives have a fitted effect of over 50% in size; also: potency is read from the fitted curve at half-maximal effect). Summed up:
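C3RL4 RARE-luc cells, overnight plating; retinol 1 uM final added right after compound; 6 hr 37 C; luciferase read at 30 min RT.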

Test [11] is described as follows: qHTS assay to identify small molecule agonists of the retinoic acid receptor (RAR) signaling pathway (AID 1159553). Also: potency is read from the fitted curve at half-maximal effect. Summed up: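 Agonist activity was scored in C3RL4 cells bearing a retinoic acid response element luciferase construct. Cells were treated with compounds for 6 hr at 37 C, and luciferase signal was measured as luminescence.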
For test [12], the target named is Nuclear receptor ROR-gamma (Homo sapiens) (UniProt P51449). The test can be described thus: qHTS assay to identify small molecule antagonists of the retinoid-related orphan receptor gamma (ROR-gamma) signaling pathway (AID 1159521; also: nearly all actives have a fitted effect of over 50% in size; also: potency is read from the fitted curve at half-maximal effect). In short, it runs like this:
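Decreased RORE-driven luciferase luminescence indicates antagonism. Tet-on RORγ CHO cells received compound, then 1 uM final doxycycline 2 h later; signal read after 16 h incubation.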

A short description of test [13]: qHTS assay to identify small molecule antagonists of the estrogen related receptor (ERR) signaling pathway - cell viability counter screen (AID 1224818). Also: series mostly up to about 46 µM. In short, it runs like this:
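Cells carrying the ERR pathway reporter were seeded and incubated for 6 hours before compound addition. After a 17.5-hour exposure at 37 C, live-cell protease activity was measured by CellTiter-Fluor fluorescence following 30 minutes of incubation.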

Test [14] is described as follows: qHTS assay to identify small molecule antagonists of the estrogen related receptor signaling pathway with the pleiotropic PPARgamma coactivator (PGC) cell viability counter screen (AID 1224822;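 also: series mostly up to about 46 µM; viability read after 17.5 h compound exposure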). Summed up:
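Seed PGC/ERR cells (2,000/well); incubate 6 h at 37 C/5% CO2; pin-transfer compounds in DMSO; incubate 17.5 h at 37 C; add CellTiter-Fluor; after 30 min read fluorescence.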

A short description of test [15]: qHTS assay to identify small molecule antagonists of the estrogen related receptor (ERR) signaling pathway from Tox21 library - cell viability counter screen (AID 1224834). Also: nearly all actives have a fitted effect of over 30% in size. Also: potency is read from the fitted curve at half-maximal effect. Summed up: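 Cytotoxicity of test substances is gauged in the same ERR cells used for the antagonist screen, after 17.5 h of compound treatment at 37 C, by CellTiter-Fluor fluorescence measured after 30 min.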

The structures appear in SMILES notation. Where “and” joins values, the source holds several entries; their conditions need not be identical. Equal entries are not always repeated. Records with an inconclusive call do not appear. A structure can be active in one record and inactive in another. Calls of active or inactive are those of the source. Unless noted, calls follow the shape of the dose curve; as a rule, active = well fitted curve in the direction sought with a large enough effect in the repeat runs; inconclusive = weak or mixed curves; inactive = no such curve, though single readings can be large; an effect the other way counts as inactive or inconclusive.

`COc1ccc(C(=O)CC(=O)c2ccc(C(C)(C)C)cc2)cc1`: the compound was called inactive in test [1] and in test [7]. In addition, the Potency result in test [2], in test [3], in test [4], in [5], in [6] and in [8] was “inactive” throughout. In addition, the Potency entry in test [9] and in test [10] was “inactive” in each case. For the same compound, the Potency in test [11] is 58.7 µM (active) and inactive.

Consider `CN(C)CCC=C1c2ccccc2CCc2ccccc21`, for which the result in test [1] was inactive. The Potency entry in [2], in test [3], in test [4], in test [5], in test [6] and in [9] was “inactive” each time. For the same compound, the Potency result in test [13] and in test [14] was “inactive” throughout. Further, the Potency in [12] is 30.6 µM (active) and inactive; in test [8], 12.3 µM (active) and 15.5 µM (active) and 13.4 µM (active).

As to `Nc1ccc(Nc2ccccc2)cc1`, the result in test [1] was inactive. The Potency entry in test [2], in test [3], in test [4], in [5], in test [6] and in test [9] was “inactive” throughout. For the same compound, the Potency result in test [10] and in test [11] was “inactive” throughout. Further, the Potency result in [12] was “inactive and 27.3 µM (active)”; in [15], 54.5 µM (active) and 27.3 µM (active).

In the case of `Oc1ccc(O)cc1`, the call in [1] and in [7] was inactive. Also, the Potency result in test [4], in test [6], in [8], in test [11], in [13] and in [14] was “inactive” each time. Besides, the Potency in test [12] is 21.6 µM (active) and 38.6 µM (active) and 23.7 µM (active); in [10], 17.1 µM (active) and 24.3 µM (active) and 10.6 µM (active).

For the compound `O=C=Nc1ccc(Cc2ccc(N=C=O)cc2)cc1`, the outcome in test [1] and in test [7] was inactive. Moreover, the Potency result in [2], in test [4], in test [5], in [12], in test [6] and in [8] was “inactive” each time. Moreover, the Potency entry in test [9], in [10], in test [11] and in test [15] was “inactive” in each case.

Regarding `O=C1c2cccc(O)c2C(=O)c2c(O)cccc21`, in [1], the outcome was inactive. Also, the Potency entry in [2], in [4], in test [5], in test [12], in test [6] and in test [8] was “inactive” in each case. In addition, the Potency result in test [9], in test [10] and in test [11] was “inactive” throughout.
